# Assay results taken from PMC7819943, “Rice protein-binding microarrays: a tool to detect cis-acting elements near promoter regions in rice”.
# Whole data set: some 68,000 sequences, median “fluorescence intensity (a.u.)” near 9,100, cut for the highest 2% near 16,000. Shown is part of a subset that was picked to be rich in the highest values.
# Molecular target: OsWRKY34 (Oryza sativa, UniProt Q0JBA9 1-250)
# Experiment: protein-binding microarray (RPBM); PBS, 2% BSA, 51.3 ng/ul salmon testes DNA, 50 uM zinc acetate, 200 nM TF, 25 C, 1 h; high values mean tight binding
# Details: protein: recombinant; tags: N-terminal polyhistidine and DsRed monomer fusion (pET32a); label: CyDye5-dUTP incorporated in the synthesized complementary strand; 3' TTTTT single-stranded linker to array surface; dsDNA, one strand shown
# Procedure, shortened: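 The binding signal is fluorescence intensity per array feature (arbitrary units). Readings came from an Axon 4000B scanner after a washed, 2% BSA-blocked, double-stranded custom Agilent array had been incubated for 1 h at 25 °C with 200 nM protein and 50 µM zinc acetate. The protein was a Ni–NTA-purified transcription factor fused N-terminally to polyhistidine and DsRed, expressed in E. coli BL21-CodonPlus.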
# Chain of OsWRKY34 (Q0JBA9 entry or part of it): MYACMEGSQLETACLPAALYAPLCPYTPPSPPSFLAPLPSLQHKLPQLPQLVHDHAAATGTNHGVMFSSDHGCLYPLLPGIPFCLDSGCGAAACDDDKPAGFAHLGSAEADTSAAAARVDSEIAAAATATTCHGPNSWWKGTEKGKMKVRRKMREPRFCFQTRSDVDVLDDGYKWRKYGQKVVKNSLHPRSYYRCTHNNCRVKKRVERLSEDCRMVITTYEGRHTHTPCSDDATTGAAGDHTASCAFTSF
row,Sequence,binding signal
1,GCATGGAGGCGTTTCATCAAACACCTTGCGCCTGCGGGAGCGGAGTCACCTAGTGCAG,8030 fluorescence intensity (a.u.)
2,GTTTCTTGGTCGTGGGGTCGAGGAGGTGGTGGGTGGTGGTCGGAGTCACCTAGTGCAG,14800 fluorescence intensity (a.u.)
3,TTCCTTTTTCTATTTTTGGAATTTATTTTAATTTTTATTTCGGAGTCACCTAGTGCAG,8910 fluorescence intensity (a.u.)
4,AGATTGCTTTTCTTACAAGGACGACGCTAACAATAACATCCGGAGTCACCTAGTGCAG,9110 fluorescence intensity (a.u.)
5,GCGGGCGGAGGAGCTCGGGCGTGGGCGGGGAGGGCGGATCCGGAGTCACCTAGTGCAG,20800 fluorescence intensity (a.u.)
6,TACCCCTCCGTTTCATATGATAAGTTGTTTGACTTTTTTTCGGAGTCACCTAGTGCAG,14300 fluorescence intensity (a.u.)
7,CAGCCATCGCCTCCCCGACTCCCGTCGTTGTCCACCCCGTCGGAGTCACCTAGTGCAG,8260 fluorescence intensity (a.u.)
8,GCCTATTCTTTTCGCCACCGCTATCGCCACACATCACGGACGGAGTCACCTAGTGCAG,17500 fluorescence intensity (a.u.)
9,ATTTTGGTCAAATTTAAACTAATCTAAGTTTGACTAATTTCGGAGTCACCTAGTGCAG,8610 fluorescence intensity (a.u.)
10,CTCCATCGCTTCGCTCTTCGCCGGATCTAGCACCGACGGTCGGAGTCACCTAGTGCAG,9000 fluorescence intensity (a.u.)
11,GCCAAACGCGCCAGATCCGCGCCTCCTCCACTCACACGCGCGGAGTCACCTAGTGCAG,8910 fluorescence intensity (a.u.)
12,CAGCCGCCCTACGTCAGCCAAGTCCAACGACAACGCCCAACGGAGTCACCTAGTGCAG,8200 fluorescence intensity (a.u.)
13,TTATGGGTATGTCACCAGGGGTTTAATCTTTCATTTTCAACGGAGTCACCTAGTGCAG,12300 fluorescence intensity (a.u.)
14,TTGAATTTTCAGTTTTCTTGTGCGTGTTTCCTTGTCATTTCGGAGTCACCTAGTGCAG,9140 fluorescence intensity (a.u.)
15,CTTAGGGTCGGGAAGGGGAGAGGCGGTGGCGGGCGGCTGACGGAGTCACCTAGTGCAG,13400 fluorescence intensity (a.u.)
16,TGGATGGCCTTTTGTCTCTTTGTATATTATATATTTAGTTCGGAGTCACCTAGTGCAG,8260 fluorescence intensity (a.u.)
17,CAGGAGGGGTGGGTTGTTGTTCGGTGGTGTGGACCCGTGCCGGAGTCACCTAGTGCAG,17700 fluorescence intensity (a.u.)
18,GAGTAGAGGTGGGAGGAAGCGGTGGTGTGGTGGGGTGGGGCGGAGTCACCTAGTGCAG,22100 fluorescence intensity (a.u.)
19,TTTACAATGGTATCTATGTGTTGTTTTTGTGTGTGTGTGTCGGAGTCACCTAGTGCAG,10100 fluorescence intensity (a.u.)
20,TTAACTCGACAGTTTGTGTGTGATTTCAGTACTACCACGACGGAGTCACCTAGTGCAG,10400 fluorescence intensity (a.u.)
21,TACTTACTCCCTCCGTATTTTAATGTATGACGCCGTTGACCGGAGTCACCTAGTGCAG,14200 fluorescence intensity (a.u.)
22,TTGGTTGTGTGTGTGCCGCCGCGAGCCCGTGACGGCGCCCCGGAGTCACCTAGTGCAG,9390 fluorescence intensity (a.u.)
23,GATTGTAGTTTGTATATGCTGCCCATTTCTGTTGTTCTTTCGGAGTCACCTAGTGCAG,18900 fluorescence intensity (a.u.)

row,Sequence,binding signal
1,CTCTCTCTGCTCGAGCCCGAGTAGCCCTCGTCGTCATTCTCGGAGTCACCTAGTGCAG,8950 fluorescence intensity (a.u.)
2,GCTCTCTCTCTCTCTCTCTCTCGCTGTCTCTCTCCCTCCCCGGAGTCACCTAGTGCAG,9110 fluorescence intensity (a.u.)
3,CGCCGCCACCGCGACTCCTCGCATTCGTCCCCACCACATCCGGAGTCACCTAGTGCAG,9990 fluorescence intensity (a.u.)
4,GATTTTGACTTTTTACTTGCACTGTTTGACCATTCATATTCGGAGTCACCTAGTGCAG,16300 fluorescence intensity (a.u.)
5,GGTGGGACGTGGTGGGCGTCAAGGCGGCGGTGGGAGGGGACGGAGTCACCTAGTGCAG,20400 fluorescence intensity (a.u.)
6,ATTTTGGTACTACTCTATATTTTAGTTTGCAGCTTGTGCTCGGAGTCACCTAGTGCAG,10600 fluorescence intensity (a.u.)
7,GGGTGAGTGCGCGTGCGTTGTGAGTGTTTGTATTGTACTGCGGAGTCACCTAGTGCAG,9790 fluorescence intensity (a.u.)
8,CAACGTTGACCCGGGTTGACCCACGGTTCTTCAACAAATGCGGAGTCACCTAGTGCAG,20700 fluorescence intensity (a.u.)
9,ACTATGGGCTTTTGCATCAACAATTGCGAATTTTTTGTATCGGAGTCACCTAGTGCAG,9280 fluorescence intensity (a.u.)
10,TGCTGGTGGTGGTGGTGGGGATCGAGCCGCTCGCTTCGACCGGAGTCACCTAGTGCAG,11700 fluorescence intensity (a.u.)
11,ATATAGGGGTTGGTCTTCCACGTCAAATTTGGGGTAGATACGGAGTCACCTAGTGCAG,10200 fluorescence intensity (a.u.)
12,ATAAGACGAACGGTTAAAAATGTGCCAAAAAGTCAACGGCCGGAGTCACCTAGTGCAG,9640 fluorescence intensity (a.u.)
13,GGACTGCTCCACCATTTTTAGTCCCGGTTGGTAATACCAACGGAGTCACCTAGTGCAG,8570 fluorescence intensity (a.u.)
14,TCATTGTTCTCACTTCCTCGTCTTGAGCACTTGAGTCTCTCGGAGTCACCTAGTGCAG,8420 fluorescence intensity (a.u.)
15,GGGAGCGGGTGGGAGTGGCCGGCGCGGAGGACGACGGCGGCGGAGTCACCTAGTGCAG,8280 fluorescence intensity (a.u.)
16,TACTACCTCCGTTTTTAATAGATGACGCCGTTGACTTTTTCGGAGTCACCTAGTGCAG,23700 fluorescence intensity (a.u.)
17,ACGATCAGTGTCATCACAGGGCGGCGGGGTTCCTATCCATCGGAGTCACCTAGTGCAG,13200 fluorescence intensity (a.u.)
18,CCTCGTTTTTTTTTTTGGGTTCATCTCGTGTGTTCCGTGACGGAGTCACCTAGTGCAG,18400 fluorescence intensity (a.u.)
19,GCAACGCCGCCGTTTTCTTCGCCTCTCACAGAGACGACTCCGGAGTCACCTAGTGCAG,9200 fluorescence intensity (a.u.)
20,TCTGCTTTTATTCATCGGTTTCATTAATTGTTTCTGTTACCGGAGTCACCTAGTGCAG,17200 fluorescence intensity (a.u.)
21,TGTCCAGTCGTCACCCTGCTGCTTCCCTGCCACTGCCCTACGGAGTCACCTAGTGCAG,17000 fluorescence intensity (a.u.)
22,CCGTTCGCCACGTCCATCCGTTTTCTGTGCCATAGGCAGGCGGAGTCACCTAGTGCAG,9340 fluorescence intensity (a.u.)
